Experimental data taken from PubChem BioAssay (NCI).
Where “and” joins values, the source holds several entries; their conditions need not be identical. Equal entries are not always repeated. About 83,000 compounds went through this panel and 20% of them were active in at least one assay; those are over-represented in the sample as a whole.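 Compound tested at a single concentration for 48 hours in 96-well plates; a percent growth value below 10 was scored as active.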 Values without a mark were called inactive. Calls of active or inactive are those of the source.

Each compound was assayed on NCI/ADR-RES ovarian (assay: NCI-60 one-dose screen, 48 h (100 = growth as untreated, 0 = no growth, -100 = all killed)). Details: 10 µM unless noted.

Compound	growth
N#CC(C#N)=Cc1cccc(F)c1	107%
CN(C)c1ccc(C=C2C(=O)NC(=O)NC2=O)cc1	76.7%
O=[N+]([O-])c1ccc2scc3c4ccccc4nc-3c2c1	10.7%
Cc1cc(NC(=O)NCCCOc2ccc(N3C(N)=NC(N)=NC3(C)C)cc2Cl)ccc1S(=O)(=O)F	100%
Nc1c(Cl)c(Cl)nc(C(=O)O)c1Cl	101%
Cn1cc(C(=O)C[n+]2ccccc2)c2ccccc21	100%
Nc1nc(=S)nc(N)[nH]1	95.6%
C[C@]12CCC(=O)C[C@@H]1CC[C@@H]1[C@@H]2CC[C@]2(C)[C@@H](OC(=O)N(CCCl)N=O)CC[C@@H]12	25%
NC1CN2CCC1CC2 (stereo not drawn)	101%
O=C(O)C1C(C(=O)O)C2(Cl)C(Cl)=C(Cl)C1(Cl)C2(Cl)Cl (stereo not drawn)	111% and 106%
O=C1NC(=O)C(=C/C=C/c2ccccc2)C(=O)N1	-29.1% (active)
c1ccc(CCN2CCCCC2)nc1	109%
O=[N+]([O-])c1cc(Br)c(O)c(Br)c1	104%
Cc1cc(Br)c([N+](=O)[O-])cc1[N+](=O)[O-]	94.4%
C[C@]12CC[C@@H](OC(=O)N(CCCl)N=O)C[C@@H]1CC[C@@H]1[C@@H]2CC[C@]2(C)C(=O)CC[C@@H]12	42.9%
CCOC(=O)C1C(C=C(C)C)C1(C)C (stereo not drawn)	99.1%

Compound	growth
Oc1ccc(O)c(Cl)c1	102% and 97.3%
CC(C)c1cccc(C(C)C)c1O	108% and 106%
N#CC(C#N)=C(C#N)C#N	110%
CC(C)CCC1C(=O)NC(=O)NC1=O	105%
COc1ccc(N)cc1N	106%
C[C@H](O)CCC(=O)c1ccoc1	102%
CCCCCCCCCCCCCCCCCC1OCC(COC(=O)O[C@@H](C(=O)O[C@H]2C[C@@]3(O)[C@@H](OC(=O)c4ccccc4)[C@@H]4[C@]5(OC(C)=O)CO[C@@H]5C[C@H](O)[C@@]4(C)C(=O)[C@H](OC(C)=O)C(=C2C)C3(C)C)[C@@H](NC(=O)c2ccccc2)c2ccccc2)O1 (stereo partly drawn)	103%
O=c1[nH]c(=O)[nH]c(=O)[nH]1	102%
O=CC1(c2ccccc2)CCN(Cc2ccccc2)CC1	101%
CC(=O)c1cccc(S(=O)(=O)F)c1	96.9%
CC(=O)Nc1nc2c(s1)C1=CC[C@H]3[C@@H]4CC[C@H](OC(C)=O)[C@@]4(C)CC[C@@H]3[C@@]1(C)CC2	43.4%
CC1=CC(=O)CCC12CCOC2=O (stereo not drawn)	94.7%
CN(C)C(=S)SSC(=S)N(C)C	110% and 113%
ClC1OC(Cl)(Cl)C(Cl)(Cl)OC1(Cl)Cl (stereo not drawn)	102%
COc1ccc(N)cc1OC	107%

What follows are compounds tested on T-47D breast in the same assay as above. Details: 10 µM unless noted.

Compound	growth
N#CC(C#N)=Cc1cccc(F)c1	105%
[N-]=[N+]=CC(=O)CCC(=O)C=[N+]=[N-]	106%
CC1=C2[C@H]3OC(=O)[C@@H](C)[C@@H]3CC[C@@]2(C)C=CC1=O	109%
O=[N+]([O-])c1ccc2scc3c4ccccc4nc-3c2c1	-24.3% (active)
Cc1cc(NC(=O)NCCCOc2ccc(N3C(N)=NC(N)=NC3(C)C)cc2Cl)ccc1S(=O)(=O)F	51.1%
Nc1c(Cl)c(Cl)nc(C(=O)O)c1Cl	101%
Cn1cc(C(=O)C[n+]2ccccc2)c2ccccc21	86.9%
Nc1nc(=S)nc(N)[nH]1	94.5%
C[C@]12CCC(=O)C[C@@H]1CC[C@@H]1[C@@H]2CC[C@]2(C)[C@@H](OC(=O)N(CCCl)N=O)CC[C@@H]12	34%
O=C(O)C1C(C(=O)O)C2(Cl)C(Cl)=C(Cl)C1(Cl)C2(Cl)Cl (stereo not drawn)	98.7%
O=C1NC(=O)C(=C/C=C/c2ccccc2)C(=O)N1	32.2%
c1ccc(CCN2CCCCC2)nc1	91.1%
O=[N+]([O-])c1cc(Br)c(O)c(Br)c1	115%
Cc1cc(Br)c([N+](=O)[O-])cc1[N+](=O)[O-]	85.7%
C[C@]12CC[C@@H](OC(=O)N(CCCl)N=O)C[C@@H]1CC[C@@H]1[C@@H]2CC[C@]2(C)C(=O)CC[C@@H]12	33.8%
CCOC(=O)C1C(C=C(C)C)C1(C)C (stereo not drawn)	115%

Compound	growth
Oc1ccc(O)c(Cl)c1	89.1%
CC(C)c1cccc(C(C)C)c1O	95% and 93.2%
N#CC(C#N)=C(C#N)C#N	95.8%
CC(C)CCC1C(=O)NC(=O)NC1=O	78.6%
COc1ccc(N)cc1N	96.1%
CC1OC(=O)C(C(C)C)NC(=O)C(C(C)C)OC(=O)C(C(C)C)NC(=O)C(C)OC(=O)C(C(C)C)NC(=O)C(C(C)C)OC(=O)C(C(C)C)NC(=O)C(C)OC(=O)C(C(C)C)NC(=O)C(C(C)C)OC(=O)C(C(C)C)NC1=O (stereo not drawn)	-15.2% (active)
C[C@H](O)CCC(=O)c1ccoc1	108%
CCCCCCCCCCCCCCCCCC1OCC(COC(=O)O[C@@H](C(=O)O[C@H]2C[C@@]3(O)[C@@H](OC(=O)c4ccccc4)[C@@H]4[C@]5(OC(C)=O)CO[C@@H]5C[C@H](O)[C@@]4(C)C(=O)[C@H](OC(C)=O)C(=C2C)C3(C)C)[C@@H](NC(=O)c2ccccc2)c2ccccc2)O1 (stereo partly drawn)	32.9%
O=c1[nH]c(=O)[nH]c(=O)[nH]1	102%
O=CC1(c2ccccc2)CCN(Cc2ccccc2)CC1	105%
CC(=O)c1cccc(S(=O)(=O)F)c1	110%
CC(=O)Nc1nc2c(s1)C1=CC[C@H]3[C@@H]4CC[C@H](OC(C)=O)[C@@]4(C)CC[C@@H]3[C@@]1(C)CC2	74.3%
CCC1CCC(=O)O1 (stereo not drawn)	93.5% and 118%
CN(C)C(=S)SSC(=S)N(C)C	85.8% and 95.4%
ClC1OC(Cl)(Cl)C(Cl)(Cl)OC1(Cl)Cl (stereo not drawn)	91.4%
COc1ccc(N)cc1OC	100%
